Assay outcomes (PubChem BioAssay)
CCT modulator – High-Throughput Screening for Modulators of Cytosolic Chaperonin Activity | actives 0.3% (n = 360,000) | purified chaperonin ATPase assay, HTRF ADP detection, 30 min | activity change, % (test concentration not listed), hits read low; in the data active means activity change below about -30%; further: on the % scale 0 is the no-effect control and ±100 the full control effect
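ATPase activity: ADP formed was measured by HTRF Transcreener (665/615 nm ratio) after 30 min at 37 deg C with 10 uM ATP. Compounds screened at one 76 uM concentration against 40 or 20 nM TRiC in Tris pH 7.4/KCl/MgCl2/DTT buffer.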
S-ASM inh – Inhibitors of Secretory Acid Sphingomyelinase (S-ASM): qHTS. Sphingomyelin phosphodiesterase (Homo sapiens), P17405. placental ASM, HMU-PC fluorogenic substrate, 60 min. Potency, µM (top dose mostly 57.5 µM), for the others: at the top dose activity change, negative = inhibition, actives largely listed as inhibitors. actives 0.006% (n = 340,000); further: potency means the concentration at half of the fitted maximal effect
Target sequence (P17405 47-631 limits assumed): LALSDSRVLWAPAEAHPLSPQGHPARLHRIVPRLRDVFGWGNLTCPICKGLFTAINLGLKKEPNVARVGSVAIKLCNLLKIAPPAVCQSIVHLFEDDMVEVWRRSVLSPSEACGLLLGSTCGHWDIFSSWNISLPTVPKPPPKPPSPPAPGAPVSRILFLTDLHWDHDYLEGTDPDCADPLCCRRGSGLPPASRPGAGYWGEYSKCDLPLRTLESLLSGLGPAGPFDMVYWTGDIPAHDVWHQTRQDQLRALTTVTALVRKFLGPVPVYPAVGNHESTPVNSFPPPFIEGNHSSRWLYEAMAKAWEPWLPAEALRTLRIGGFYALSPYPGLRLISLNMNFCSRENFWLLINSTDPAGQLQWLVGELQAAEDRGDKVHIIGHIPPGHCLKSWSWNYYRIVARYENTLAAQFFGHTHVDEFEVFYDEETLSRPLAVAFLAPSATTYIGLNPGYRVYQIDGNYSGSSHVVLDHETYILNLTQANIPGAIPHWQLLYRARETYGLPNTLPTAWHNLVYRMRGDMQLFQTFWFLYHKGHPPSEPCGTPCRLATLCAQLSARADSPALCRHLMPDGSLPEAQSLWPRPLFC
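Human placenta-derived ASM enzyme was preincubated with compound for 10 minutes at room temperature, then given fluorogenic substrate HMU-PC0 (9 uM final) for 60 minutes at 37 °C; a pH 10 stop preceded fluorescence reading at Ex 386/Em 447 nm.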
Tb PFK inh-1 – qHTS Assay to Find Inhibitors of T. brucei phosphofructokinase; ATP-dependent 6-phosphofructokinase (Trypanosoma brucei brucei), O15648; T. brucei PFK, ADP-Glo luminescence; Potency, µM (titrated, usually from 57.5 µM), for inactives: top-dose activity, negative = inhibition, actives largely listed as inhibitors; actives 0.17% (n = 330,000); AID 485367, 2010;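 further: potency means the concentration at half of the fitted maximal effect; 0% = uninhibited 1x PFK enzyme wells and -100% = no-enzyme wells; nearly all actives have a fitted effect of over 60% in size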
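Activity is normalized to no-enzyme wells (full inhibition) and 1.25 nM enzyme wells (no inhibition). Reaction: 0.5 mM F6P, 0.1 mM ATP, 45 min RT, ADP-Glo luminescence; concentration-response curves fitted and classed by quality.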
Chronic BCR inh – qHTS Assay to Find Inhibitors of Chronic Active B-Cell Receptor Signaling | actives 0.05% (n = 340,000) | Potency, µM (series often up to 46.1 µM), without a hit: top-dose activity change, negative = inhibition, usual class: inhibitors | ABC-DLBCL IkBa-CBG/CBR reporter, luminescence ratio, 4 h | AID 493014, 2011; active means well fitted inhibition curve with a large enough effect in the signal ratio, with a control signal flat, not every such curve was filed as active; inconclusive means small, poorly fitted or top-dose-only effect, or effect the other way, or a change in a side signal; the % refers to the signal ratio;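 further: potency means the concentration at half of the fitted maximal effect; plate controls were basal doxycycline-induced cells for no effect and cells given 10 µM MG132 for full effect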
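Concentration-response series (up to 46 uM) were applied to TMD8 dual-reporter cells for 4 h at 37C with doxycycline. Green/red ratio, after filter-overlap correction, defined %Activity; red signal alone was normalised to basal cells and zero luminescence.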
TCR act – Activators of T cell receptors: qHTS campaign | Potency, µM (doses to about 9.22 µM), without a hit: top-dose activation of IL-2 secretion, hits mostly activators | primary human leukocytes, anti-CD3, IL-2 HTRF, 48 h | 330,000 tested, under 10 active; further: % of control where 0% means no effect
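48 hr co-incubation of compounds, a-CD3 beads and primary human leukocytes; IL-2 quantified homogeneously by HTRF with anti-IL-2 K and d2 conjugates.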
Tb PFK KinaseGlo – Tb PFK orthogonal confirmatory assay using ATP depletion (Kinase-Glo Plus) as an alternative measure of Tb PFK activity: Hit Validation; shares compounds with Tb PFK inh-1; Tb PFK enzyme, ATP depletion, Kinase-Glo Plus luminescence; Potency, µM (doses to about 57.5 µM), for inactives: at the highest dose inhibition; actives 47% (n = 1,100); calls by dose curve; further: potency means the concentration at half of the fitted maximal effect; nearly all actives have a fitted effect of over 60% in size
Tb PFK inh-2 – Inhibitors of T. brucei phosphofructokinase: Hit Validation. actives 41% (n = 1,100). Potency, µM (highest dose often 57.5 µM), without a hit: at the top dose activity change, negative = inhibition, hits mostly inhibitors. shares compounds with Tb PFK inh-1. AID 504637, 2011. purified T. brucei PFK, ADP-Glo luminescence, 45 min;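 further: potency means the concentration at half of the fitted maximal effect; plate controls were full PFK enzyme control for no effect and no enzyme control for full effect; nearly all actives have a fitted effect of over 60% in size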
Starred values were filed as active, the others as inactive; i = inactive; ? = inconclusive; · = no result given; [ ] = dose if it differs, or a comment. Compounds with a hit are over-represented: about 0.49% of the library has one in this group of screens. Unless noted, the call rests on the fitted dose curve; in most records, active means well fitted curve in the direction sought with a large enough effect; inconclusive means small, poorly fitted or top-dose-only effect, or another doubt; inactive means no such curve, though single readings can be large; an effect the other way counts as inactive or inconclusive.

SMILES | CCT modulator | S-ASM inh | Tb PFK inh-1 | Chronic BCR inh | TCR act | Tb PFK KinaseGlo | Tb PFK inh-2
C=C(C)C(=O)Nc1cccc(C2=NOC3(C2)C[C@@H](C(N)=O)N(C(=O)CC(c2ccccc2)c2ccccc2)C3)c1 (stereo partly drawn) | -2 | 1% | 30µM* | -5% | 0% | 1.5µM* | ?
CC1(C)Cc2c(c(N3CCCC3)nc3sc(C(=O)Nc4ccccc4)c(N)c23)CO1 | 0 | i | 0% | ? | 2% | · | ·
O=c1c2ccccc2nc2n1CCC2 | -2 | -1% | ? | -8% | 3% | 27µM* | 17µM*
C[C@H](CO)N1C[C@H](C)[C@H](CN(C)C(=O)Oc2ccccc2)OCc2cnnn2CCCC1=O | 1 | · | · | · | · | · | ·
NC(=O)CCN1CCN(C(=O)c2ccc3nc(Cc4cccc(Cl)c4)oc3c2)CC1 | -1 | 2% | ? | 0% | 3% | 12µM* | 27µM*
COc1ccc(S(=O)(=O)Cc2ccc(C(=O)N3CCC4(CC3)OCCO4)o2)cc1 | -2 | 0% | 0% | 20% | 0% | · | ·
Cc1nnc(NCCc2ccccc2)[nH]c1=O | -2 | 1% | ? | -1% | -1% | 24µM* | 27µM*
C#C[C@]1(O)CCC2C3C(=O)C=C4C(Cl)=CCC[C@]4(C)C3CC[C@@]21C (stereo partly drawn) | 0 | -3% | · | · | 4% | · | ·
O=c1c2c([N+](=O)[O-])cc([N+](=O)[O-])cc2sn1Cc1ccccc1 | 1 | -1% | 2.7µM* | ? | -9% | ? | 21µM*
CCOc1cc(/C=C\[N+](=O)[O-])ccc1OCC(=O)Nc1ccccc1C | 1 | -2% | ? | ? | 9% | -29% | ?
CC1CC2(C)C(CCC3C2CCC2(C)C(OP(=O)(N4CC4)N4CC4)CCC32)CC1=O (stereo not drawn) | -1 | -7% | · | · | -1% | · | ·
COc1ccc(N=C(C)c2c(O)[nH]c(=O)[nH]c2=O)cc1 | 1 | 1% | 1% | -1% | -5% | · | ·
Nc1nc2ccccc2n1Cc1ccc(Cl)c(Cl)c1 | 0 | -2% | ? | -1% | -4% | 13µM* | ?
O=Cc1c(NCc2ccc(Cl)cc2)c2ccccc2[nH]c1=O | 0 | -5% | ? | -3% | -2% | · | ·
CCOP(=O)(C#Cc1ccccc1)C(O)c1ccc(Br)cc1 (stereo not drawn) | -1 | -9% | -4% | -12% | -53% | · | ·
CCC(c1nnnn1C1CCCC1)N1CCC2(CC1)C(=O)NCN2c1ccccc1 (stereo not drawn) | -1 | · | · | · | · | · | ·
Clc1ccc(CN2C3=NCCCN3c3ccccc32)cc1Cl | -1 | -2% | 13µM* | ? | · | 7.6µM* | 13µM*
CCn1c(=O)oc2cc(NC(=O)CCl)ccc21 | -4 | 1% | -4% | ? | 2% | · | ·
CCOP(=O)(OCC)/C(C#N)=C/c1ccc(-c2ccc(F)cc2F)o1 | -2 | 77% | 1% | 1% | 3% | · | ·
NCc1ccccc1COc1ccccc1 | -1 | 5% | 24µM* | 2% | 2%[46.1 µM] | ? | ?
N=c1ccn(Cc2ccc(Cl)cc2)cc1 | -1 | 3% | 11µM* | -2% | -6% | ? | ?
